This is an account of results in doi:10.1101/2025.08.08.669391.

This experiment has as its target Splicing factor 3B subunit 1 (UniProt O75533). Nature of the experiment: cross-link between two proteins; cross-linking mass spectrometry.
Sequence of UniProt O75533 (O75533 whole entry): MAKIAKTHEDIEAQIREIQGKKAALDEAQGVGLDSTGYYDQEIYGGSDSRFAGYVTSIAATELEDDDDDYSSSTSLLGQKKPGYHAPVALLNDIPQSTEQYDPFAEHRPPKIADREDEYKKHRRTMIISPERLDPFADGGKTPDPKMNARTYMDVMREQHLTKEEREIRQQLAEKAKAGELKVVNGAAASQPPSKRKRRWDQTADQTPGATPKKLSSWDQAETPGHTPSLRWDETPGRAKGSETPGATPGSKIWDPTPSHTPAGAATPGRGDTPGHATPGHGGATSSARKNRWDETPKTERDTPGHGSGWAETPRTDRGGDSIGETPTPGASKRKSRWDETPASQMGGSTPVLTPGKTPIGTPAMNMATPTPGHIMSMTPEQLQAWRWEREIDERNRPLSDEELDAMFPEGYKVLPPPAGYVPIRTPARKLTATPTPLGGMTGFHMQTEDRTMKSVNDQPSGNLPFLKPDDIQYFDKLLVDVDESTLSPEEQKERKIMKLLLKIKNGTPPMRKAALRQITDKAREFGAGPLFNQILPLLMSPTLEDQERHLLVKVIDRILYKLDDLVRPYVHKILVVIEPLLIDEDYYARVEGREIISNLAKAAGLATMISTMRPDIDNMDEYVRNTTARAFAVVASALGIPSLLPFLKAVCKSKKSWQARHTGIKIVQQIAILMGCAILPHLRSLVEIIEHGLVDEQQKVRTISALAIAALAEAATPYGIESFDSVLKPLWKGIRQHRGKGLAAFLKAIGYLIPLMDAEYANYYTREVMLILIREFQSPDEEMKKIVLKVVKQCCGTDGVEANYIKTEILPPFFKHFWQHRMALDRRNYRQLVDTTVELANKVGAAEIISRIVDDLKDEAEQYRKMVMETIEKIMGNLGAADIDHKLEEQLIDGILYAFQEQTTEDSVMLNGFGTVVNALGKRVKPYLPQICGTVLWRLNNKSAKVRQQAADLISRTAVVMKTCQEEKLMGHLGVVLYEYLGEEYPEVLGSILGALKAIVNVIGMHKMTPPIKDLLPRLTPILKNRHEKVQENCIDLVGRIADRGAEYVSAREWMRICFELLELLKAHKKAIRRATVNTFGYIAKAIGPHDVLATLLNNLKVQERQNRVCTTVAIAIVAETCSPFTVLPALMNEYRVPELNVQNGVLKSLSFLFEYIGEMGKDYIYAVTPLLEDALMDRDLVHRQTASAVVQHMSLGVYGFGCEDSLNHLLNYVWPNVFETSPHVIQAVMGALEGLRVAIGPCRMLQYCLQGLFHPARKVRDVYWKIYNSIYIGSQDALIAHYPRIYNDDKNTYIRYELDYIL

On to “17S U2 SnRNP complex component HTATSF1, O43719”, for which the “listed as a hit” value is listed as “yes”.
